High-throughput results deposited in PubChem BioAssay by National Center for Advancing Translational Sciences (NCATS).
JMJD2A Tudor inh: blocks the human JMJD2A Tudor domain. O75164. AlphaScreen JMJD2A-Tudor / H3K4me3 peptide binding. Potency, µM (doses to about 114 µM), for the others: top-dose activity change, negative = inhibition, usual class: inhibitors. 390,000 tested, 4.4% active. AID 504339; note: % is set by controls: 0 for no effect and ±100 for the full control effect; nearly all actives have a fitted effect of over 50% in size
L3MBTL1 block: blocks human L3MBTL1; Q9Y468; AlphaScreen L3MBTL1–H3K9me1 peptide binding; Potency, µM (highest dose often 57.1 µM), without a hit: at the highest dose activity, negative = inhibition, most hits filed as inhibitors; 230,000 tested, 0.66% active; note: % is set by controls: 0 for no effect and ±100 for the full control effect; nearly all actives have a fitted effect of over 60% in size
Target sequence (Q9Y468 whole entry, looked up): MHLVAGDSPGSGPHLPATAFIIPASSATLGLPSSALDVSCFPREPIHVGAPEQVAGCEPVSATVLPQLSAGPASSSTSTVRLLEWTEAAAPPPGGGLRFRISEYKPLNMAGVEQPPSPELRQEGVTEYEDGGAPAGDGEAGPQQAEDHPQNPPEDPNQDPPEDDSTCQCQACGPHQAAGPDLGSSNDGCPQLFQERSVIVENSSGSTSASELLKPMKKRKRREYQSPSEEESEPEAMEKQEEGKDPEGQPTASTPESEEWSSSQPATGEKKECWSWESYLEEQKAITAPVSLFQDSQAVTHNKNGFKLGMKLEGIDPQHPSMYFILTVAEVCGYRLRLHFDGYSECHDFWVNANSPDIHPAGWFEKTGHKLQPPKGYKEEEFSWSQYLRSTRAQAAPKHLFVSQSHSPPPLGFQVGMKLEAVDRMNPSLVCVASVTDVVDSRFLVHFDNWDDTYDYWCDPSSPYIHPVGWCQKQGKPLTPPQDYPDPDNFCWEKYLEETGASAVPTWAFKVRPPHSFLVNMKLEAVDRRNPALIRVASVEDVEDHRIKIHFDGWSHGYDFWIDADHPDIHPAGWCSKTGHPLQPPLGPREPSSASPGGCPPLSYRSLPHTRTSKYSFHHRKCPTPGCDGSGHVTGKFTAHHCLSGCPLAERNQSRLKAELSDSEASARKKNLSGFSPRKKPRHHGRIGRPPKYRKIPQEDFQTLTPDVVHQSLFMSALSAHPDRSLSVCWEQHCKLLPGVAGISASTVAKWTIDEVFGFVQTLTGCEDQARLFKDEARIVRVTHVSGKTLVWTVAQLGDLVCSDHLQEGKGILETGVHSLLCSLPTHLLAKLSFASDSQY
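L3MBTL1 (50 nM) pre-complexed 30 min with biotinylated H3(1-15)K9me1 peptide (75 nM), then compounds added for 30 min at room temperature; AlphaScreen streptavidin donor/nickel chelate acceptor beads (10 ug/mL final) read after 30 min dark incubation.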
HP1b chromo inh: inhibitors of HP1-beta chromodomain binding to methylated histone tails; 390,000 tested, 0.56% active; P83916; AlphaScreen HP1-beta / biotin-H3K9me3 peptide binding; Potency, µM (top dose mostly 114 µM), without a hit: top-dose activity change, negative = inhibition, usual class: inhibitors; note: nearly all actives have a fitted effect of over 70% in size
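HP1-beta protein (50 nM final) preincubated 30 min at room temperature with biotinylated H3(1-18)K9me3 peptide (50 nM) in PBS pH 7.4, 0.01% Tween-20, then compound added for 30 min. AlphaScreen streptavidin donor/nickel chelate acceptor beads (10 ug/mL final), 30 min dark, luminescence read.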
VDR inh: blocks the human vitamin D receptor; Potency, µM, without a hit: max response, negative = inhibition, usual class: inhibitors; VDR-SRC2-3 peptide fluorescence polarization, 2 h; P11473; 400,000 tested, 0.93% active; note: % is set by controls: 0 for no effect and ±100 for the full control effect
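FP read-out; VDR + SRC2-3 coactivator peptide; 23 nl compound by pintool; 2 h RT incubation; reagents held at 4 deg C, protected from light.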
PLK1 PBD block: inhibitors of human PLK1 polo-box domain binding | Potency, µM, inactives show max response, negative = inhibition, most hits filed as inhibitors | P53350 | 360,000 tested, 2.8% active | AID 720504 | Plk1 PBD binding of FITC phosphopeptide, fluorescence polarization; note: series mostly up to about 57 µM; % is set by controls: 0 for no effect and ±100 for the full control effect; nearly all actives have a fitted effect of over 65% in size
BAZ2B inh: inhibitors of human BAZ2B bromodomain; Q9UIF8; AlphaScreen BAZ2B-H3K14Ac peptide displacement; Potency, µM (top dose mostly 114 µM), without a hit: top-dose activity change, negative = inhibition, usual class: inhibitors; 360,000 tested, 4.4% active; note: % is set by controls: 0 for no effect and ±100 for the full control effect; nearly all actives have a fitted effect of over 60% in size
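AlphaScreen luminescence quantifies BAZ2B engagement of H3K14Ac peptide; the protein and biotinylated peptide are both at 50 nM final, buffer PBS pH 7.4 with 0.01% Tween-20, all steps at room temperature.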
TbPYK confirm: Trypanosoma brucei pyruvate kinase inhibition, cherry-pick confirmation. AID 720569. Potency, µM (highest dose often 76.9 µM), for inactives: at the top dose activity change, negative = inhibition, most hits filed as inhibitors. recombinant TbPYK, Kinase-Glo ATP luminescence. 890 tested, 67% active. shares compounds with PLK1 PBD block; note: % is set by controls: 0 for no effect and ±100 for the full control effect; nearly all actives have a fitted effect of over 70% in size
TbPYK orthogonal: inhibits T. brucei pyruvate kinase in orthogonal ADP-Glo assay; Potency, µM (titrated, usually from 76.9 µM), for inactives: at the top dose activity change, negative = inhibition, hits mostly inhibitors; AID 720584; shares compounds with PLK1 PBD block; 890 tested, 62% active; recombinant TbPYK, ADP-Glo luminescence, 60 min; note: % is set by controls: 0 for no effect and ±100 for the full control effect; nearly all actives have a fitted effect of over 75% in size
* hit, by the source's call; ? = inconclusive; . = not tested or not shown; [ ] = remark or other dose. An excerpt weighted towards active compounds, which were near 6.9% of everything screened. Calls come from the whole dose curve; as a rule, active = well fitted curve in the direction sought with a large enough effect; inconclusive = small, poorly fitted or top-dose-only effect, or another doubt; inactive = no such curve, though single readings can be large; an effect the other way counts as inactive or inconclusive. Potency is the fitted concentration of half-maximal effect.

SMILES | JMJD2A Tudor inh | L3MBTL1 block | HP1b chromo inh | VDR inh | PLK1 PBD block | BAZ2B inh | TbPYK confirm | TbPYK orthogonal
CCOc1ccc(-c2nc(C#N)c(N3CCN(C)CC3)o2)cc1 | -25% | . | -12% | 6% | -4% | -31% | . | .
CCOC(=O)c1noc2nc(C)n(CC(=O)NC(C)CC)c(=O)c12 (stereo not drawn) | -3% | . | 16%[57 µM] | 7% | . | 3% | . | .
Cc1ccc(N2C(N)=C(C#N)C3(C(=O)N(C)c4ccccc43)C3=C2CC(C)(C)CC3=O)cc1Cl (stereo not drawn) | 13% | . | 19% | 0% | -2% | 9% | . | .
O=C(c1ccccc1)c1cc(Cl)ccc1N1C(=O)C=CC1=O | 18µM* | -16% | 10µM* | 25µM* | 3µM* | 79µM* | 5µM* | 10µM*
C=CCNC(=S)NNC(=O)c1cccn(Cc2ccc(Cl)cc2Cl)c1=O | -21% | -1% | 30% | -5% | -16% | -1% | 0.89µM* | 2.8µM*
O=c1c2ccccc2nnn1Cc1ccc(F)cc1 | -6% | 15% | -8% | -12% | -26% | 3% | . | .
Cc1sc2ccccc2[n+]1CC(=O)O | ? | -6% | 52% | 22µM* | ? | -10% | 3.5µM* | 13µM*
CC(=O)Nc1cccc(-c2ccnc3c2CC(C)(C(=O)NCc2ccc(F)c(F)c2)O3)c1 (stereo not drawn) | . | . | . | . | -2% | . | . | .
COc1cccc(/C=C2\C(=O)C(=O)c3ccccc32)c1 | ? | . | -8% | 89µM* | 0.79µM* | ? | 32µM* | ?
Cn1c(=S)[nH]c2scc(-c3cccs3)c2c1=O | ? | 38% | -13% | -23% | ? | -17% | 11µM* | 14µM*
CSc1nn(Cc2ccc(F)cc2)c(N)c1S(=O)(=O)c1ccc(Cl)cc1 | -12% | . | 20% | 3% | . | -5% | . | .
CSC1=NS(=O)(=O)c2c(C)nn(C)c2S1 | 4.5µM* | 0% | 13µM* | 25µM* | 21µM* | 50µM* | 4µM* | 3.5µM*
Cc1nc(-c2ccc(C(=O)N3CCCC3)cc2)cs1 | -1% | . | 21% | -1% | -9% | -20% | ? | 10%
CCCN(C(=O)CCSc1ccc(F)cc1)c1c(N)n(Cc2ccccc2)c(=O)[nH]c1=O | -9% | . | 15% | -11% | -8% | -5% | . | .
O=C(NCC1CCCO1)c1sc(=S)n2c1[nH]c(=O)c1ccc(C(=O)N3CCCCC3)cc12 (stereo not drawn) | ? | -8% | -24% | -25% | -19% | ? | ? | ?
CCN1/C(=C2\C(=O)N(C)C(=S)N2C)C=Cc2ccccc21 | -35% | -13% | ? | 0% | 0% | 50µM* | ? | ?
Cc1ccc2cc(CN(CC(C)C)C(=O)C3CCCO3)c(=O)[nH]c2c1 (stereo not drawn) | -4% | 10% | 22% | 3% | -8% | 7% | -20% | -28%
CCn1c(CCNC(=O)c2cccs2)nnc1SCC(=O)c1ccc(OC)cc1 | 28µM* | . | ? | -13% | ? | . | 0.89µM* | 14µM*
N#Cc1cc2c(nc1SCc1ccc(Cl)cc1)CCCC2 | 102% | 14% | 160% | 13% | -9% | 54% | . | .
Clc1ccc2nc(-c3ccco3)c(Cc3ccccc3)n2c1 | . | . | . | . | ? | . | ? | 35µM*
NS(=O)(=O)c1ccc(CCNC(=O)c2ccc(C(=O)c3ccccc3)cc2)cc1 | -10% | . | -17% | -2% | -9% | 0% | . | .
CC1(C)OC(=O)C(=Cc2ccc(-c3ccc(Cl)c(C(=O)O)c3)o2)C(=O)O1 | ? | 6.3µM* | 19% | ? | 1.7µM* | 79µM* | 7.1µM* | 18µM*
CCN(CC)c1ccc2nc3ccc(N)cc3[n+](-c3ccccc3)c2c1 | 45µM* | ? | -89% | ? | -27% | 13µM* | ? | 8%
COc1cc(C(=O)NNC(=O)Nc2ccc([N+](=O)[O-])cc2)cc(OC)c1OC | 0% | . | 37% | -6% | -9% | 3% | . | .
